# Reference: PubChem BioAssay (NCATS)
# Inconclusive results are not listed. A call without a number means that no potency is given here. A number with no mark means an inactive call. Calls of active or inactive are those of the source. Calls come from the whole dose curve; as a rule, active = well fitted curve in the direction sought with a large enough effect; inconclusive = small, poorly fitted or top-dose-only effect, or another doubt; inactive = no such curve, though single readings can be large; an effect the other way counts as inactive or inconclusive.
# Tests used:
# [1] = system: CRL-7250; assay: qHTS assay to identify novel small-molecules to repurpose for Merkel cell carcinoma treatment (AID 1296009); details: MCC and control cell lines, CellTiter-Glo viability, 72 h; at 44.8 µM (top of the series) unless noted; note: nearly all actives have a fitted effect of over 60% in size
# How it was run: (§1)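 CellTiter-Glo luminescence after 72 hr compound exposure at 37 degree celsius gave cell viability. Libraries NPC and MIPE were run as 8- and 11-point dose responses; RLUs normalized to DMSO (negative) and no-cell (cytotoxicity) controls.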
# [2] = system: KB-3-1; assay: Cytotoxic Profiling of Annotated Libraries Using Quantitative High-Throughput Screening (AID 1296008); details: Five cell lines viability, CellTiter-Glo ATP luminescence, 48-72 h; max response: active compounds read low; note: nearly all actives have a fitted effect of over 60% in size
# How it was run: (§2)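 Cells exposed to compounds for 48 or 72 hr at 37 degrees Celsius. Viability read as ATP-coupled luminescence with CellTiter-Glo after 10 min at room temperature.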
# [3] = system: NIH3T3; assay: as above; details: Five cell lines viability, CellTiter-Glo ATP luminescence, 48-72 h; max response: active compounds read low
# How it was run: as §2
# [4] = system: MCC-13; assay: qHTS assay to identify novel small-molecules to repurpose for Merkel cell carcinoma treatment (AID 1296009); details: MCC and control cell lines, CellTiter-Glo viability, 72 h; series mostly up to 46 µM; note: nearly all actives have a fitted effect of over 60% in size
# How it was run: as §1
# [5] = system: MCC-26; assay: as above; details: MCC and control cell lines, CellTiter-Glo viability, 72 h; series mostly up to 46 µM
# How it was run: as §1
# [6] = system: MKL-1; assay: as above; details: MCC and control cell lines, CellTiter-Glo viability, 72 h; series mostly up to 46 µM
# How it was run: as §1
# [7] = system: HaCat; assay: Cytotoxic Profiling of Annotated Libraries Using Quantitative High-Throughput Screening (AID 1296008); details: Five cell lines viability, CellTiter-Glo ATP luminescence, 48-72 h; max response: active compounds read low; note: nearly all actives have a fitted effect of over 60% in size
# How it was run: as §2
# [8] = system: MKL-2; assay: qHTS assay to identify novel small-molecules to repurpose for Merkel cell carcinoma treatment (AID 1296009); details: MCC and control cell lines, CellTiter-Glo viability, 72 h; series mostly up to 46 µM; note: nearly all actives have a fitted effect of over 60% in size
# How it was run: as §1
# [9] = system: WaGa; assay: as above; details: MCC and control cell lines, CellTiter-Glo viability, 72 h; series mostly up to 46 µM
# How it was run: as §1
# [10] = system: C33A; assay: Primary qHTS to identify gynecologic anti-cancer compounds using libraries of approved drugs and bioactive compounds (AID 1345084); details: Gynecologic cancer cell panel viability, ATPlite luminescence, 48 h; series mostly up to 57.5 µM; note: nearly all actives have a fitted effect of over 55% in size
# How it was run: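 ATP-based viability (ATPlite), 1,000 cells/well, 16 h pre-incubation, 48 h compound at 37 C, 5% CO2, 15 min RT before read.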
# [11] = system: UISO; assay: qHTS assay to identify novel small-molecules to repurpose for Merkel cell carcinoma treatment (AID 1296009); details: MCC and control cell lines, CellTiter-Glo viability, 72 h; series mostly up to 46 µM; note: nearly all actives have a fitted effect of over 60% in size
# How it was run: as §1
# [12] = system: TAB109; assay: qHTS profiling for inhibitors of Plasmodium falciparum proliferation (AID 504749); note: nearly all actives have a fitted effect of over 60% in size; details: P. falciparum in erythrocytes, SYBR Green DNA, 72 h; series mostly up to 28.7 µM
# How it was run: (§3)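 SYBR Green fluorescence (ex 485 nm, em 535 nm) reports parasite DNA after 72 h compound exposure of infected red cells at 0.3% parasitemia, 2.5% hematocrit; signal normalized to 0.29 uM artemisinin and vehicle wells.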
# [13] = system: TAB113; assay: as above; details: P. falciparum in erythrocytes, SYBR Green DNA, 72 h; series mostly up to 28.7 µM
# How it was run: as §3
# [14] = system: TAB165; assay: as above; details: P. falciparum in erythrocytes, SYBR Green DNA, 72 h; series mostly up to 28.7 µM
# How it was run: as §3
# [15] = system: W2; assay: as above; details: P. falciparum in erythrocytes, SYBR Green DNA, 72 h; series mostly up to 28.7 µM
# How it was run: as §3
# [16] = system: HACAT; assay: qHTS assay to identify novel small-molecules to repurpose for Merkel cell carcinoma treatment (AID 1296009); details: MCC and control cell lines, CellTiter-Glo viability, 72 h; at 44.8 µM (top of the series) unless noted; note: nearly all actives have a fitted effect of over 60% in size
# How it was run: as §1
# Potency is the fitted concentration of half-maximal effect.
structure (smiles),measurement,setting,value
Cn1c(NCCN(CCO)CCCc2ccc([N+](=O)[O-])cc2)cc(=O)n(C)c1=O,outcome,[1],inactive
Nc1ccc(N=Nc2ccccc2)cc1,max response,[2],-15.1%
same,Potency,[3],6.86 µM (active)
same,Potency,[4],inactive
same,Potency,[5],inactive
same,Potency,[6],inactive
CC(C)[C@H]1C(=O)N[C@H](CO)Cc2c[nH]c3cccc(c23)N1C,max response,[7],-1.9%
same,max response,[2],9.88%
same,max response,[3],-1.36%
same,Potency,[4],inactive
same,Potency,[6],inactive
same,Potency,[8],inactive
same,Potency,[9],inactive
CC(C[N+](C)(C)C)OC(N)=O (stereo not given),outcome,[1],inactive
Clc1ccccc1CN1CCc2sccc2C1,outcome,[1],inactive
CCCCCCCCc1ccc(O)cc1,Potency,[7],24.6 µM (active)
same,max response,[2],-0.951%
same,Potency,[4],inactive
same,Potency,[5],inactive
same,Potency,[9],43.7 µM (active)
same,Potency,[10],25.1 µM (active)
CC[C@@H]1[C@@H](C)O[C@@](O)([C@@H](C)[C@H](O)[C@H](C)[C@H]2OC(=O)C=CC=C[C@@H](C)[C@@H]([C@@H](C)[C@@H](O)[C@H](C)[C@@]3(O)C[C@H](O[C@H]4C[C@H](O)[C@H](O)[C@H](C)O4)[C@H](CC)[C@@H](C)O3)OC(=O)C=CC=C[C@@H]2C)C[C@H]1O[C@H]1C[C@H](O)[C@H](O)[C@H](C)O1,Potency,[7],3.32 µM (active)
same,Potency,[2],5.9 µM (active)
same,Potency,[3],1.66 µM (active)
same,Potency,[4],16.6 µM (active)
same,Potency,[5],8.33 µM (active)
same,Potency,[6],14.8 µM (active)
same,Potency,[11],8.33 µM (active)
same,Potency,[9],2.64 µM (active)
CCCCc1ccc(C(=O)O)nc1,Potency,[12],inactive
same,Potency,[13],inactive
same,Potency,[14],inactive
same,Potency,[15],inactive
same,max response,[2],2.2%
CN[C@@H]1C[C@@H](c2ccc(Cl)c(Cl)c2)c2ccccc21,Potency,[13],inactive
same,Potency,[15],4.78 µM (active)
same,max response,[2],-9.15%
COC[C@H]1OC(=O)c2coc3c2[C@@]1(C)C1=C(C3=O)[C@@H]2CC[C@H](O)[C@@]2(C)C[C@@H]1OC(C)=O,max response,[7],-14.2%
same,max response,[2],-14.9%
same,Potency,[3],16.6 µM (active)
same,Potency,[4],inactive
same,Potency,[8],8.33 µM (active)
same,Potency,[9],10.5 µM (active)
O=C(O)[C@H](Cc1c[nH]c2ccccc12)N1C(=O)c2ccccc2C1=O,outcome,[1],inactive [at 92 µM]
CC(=CCCC1=CCC(C2=CC(=O)OC2O)OC1O)CCC1=C(C)CCCC1(C)C (stereo not given),max response,[7],-18.3%
same,max response,[2],-6.74%
same,max response,[3],-0.889%
same,Potency,[4],inactive
same,Potency,[5],inactive
same,Potency,[6],inactive
same,Potency,[8],inactive
same,Potency,[11],inactive
same,Potency,[9],inactive
Cc1cc2c(cc1C1(c3ccc(C(=O)O)cn3)CC1)C(C)(C)CCC2(C)C,outcome,[1],inactive
COc1ccc(CCN(C)CCCOc2ccc(S(=O)(=O)c3[nH]c4ccccc4c3C(C)C)cc2)cc1OC,outcome,[1],inactive
CS(=O)(=O)Oc1ccc2c(NC(N)=O)c(C(=O)c3ccc(Cl)cc3Cl)oc2c1,outcome,[1],inactive
ClC1=C(Cl)[C@]2(Cl)[C@@H]3[C@@H]4C[C@@H]([C@H]5O[C@@H]45)[C@@H]3[C@@]1(Cl)C2(Cl)Cl,max response,[2],13.3%
same,Potency,[4],inactive
same,Potency,[5],inactive
same,Potency,[6],inactive
same,Potency,[8],inactive
same,Potency,[10],inactive
O=[N+]([O-])c1cccc(S(=O)(=O)NCCNS(=O)(=O)c2cccc([N+](=O)[O-])c2)c1,outcome,[1],inactive
CC(C)OC(=O)C1=CN(C(=O)c2ccc(F)c(F)c2)CC(C)(C)c2c1[nH]c1ccccc21,outcome,[1],inactive
O=C1CCCC2=C1C(c1[nH]ncc1Cl)N=C(Nc1nc3ccccc3o1)N2 (stereo not given),outcome,[1],inactive
NC(=O)CN1CC(O)CC1=O (stereo not given),Potency,[12],inactive
same,Potency,[13],inactive
same,Potency,[14],inactive
same,Potency,[15],inactive
same,max response,[2],3.82%
O=S(c1cc(Cl)cc(Cl)c1O)c1cc(Cl)cc(Cl)c1O,outcome,[1],inactive
c1ccc(CCCN2CCN(CCOC(c3ccccc3)c3ccccc3)CC2)cc1,Potency,[3],16.6 µM (active)
same,Potency,[4],inactive
same,Potency,[5],inactive
same,Potency,[6],inactive
same,Potency,[8],20.9 µM (active)
CCCN1CCC[C@H](c2cccc(O)c2)C1,Potency,[12],inactive
same,Potency,[13],inactive
same,Potency,[14],inactive
same,Potency,[15],15.1 µM (active)
same,max response,[2],0.305%
O=C(C=Cc1c(C(=O)O)[nH]c2cc(Cl)cc(Cl)c12)Nc1ccccc1,outcome,[1],inactive
CC1=C(O)C(=O)C=C2C1=CC=C1[C@@]2(C)CC[C@@]2(C)[C@@H]3C[C@](C)(C(=O)O)CC[C@]3(C)CC[C@]12C,Potency,[7],2.64 µM (active)
same,Potency,[2],2.96 µM (active)
same,Potency,[3],3.32 µM (active)
same,Potency,[4],4.18 µM (active)
same,Potency,[11],3.72 µM (active)
C=CCC1=C(C)C(OC(=O)C2C(C=C(C)C)C2(C)C)CC1=O (stereo not given),outcome,[7],inactive
same,max response,[2],-7.18%
same,outcome,[16],inactive [at 92 µM]
same,Potency,[4],inactive
same,Potency,[5],inactive
same,Potency,[10],inactive
c1ccc(C2(c3ccccc3)CC2C2=NCCN2)cc1 (stereo not given),Potency,[12],inactive
same,Potency,[13],inactive
same,Potency,[14],inactive
same,max response,[2],-1.25%
COc1ccc2c(c1)c1c3n2CCN(C)C3=NCC1,outcome,[1],inactive
CN1C2CCC1CC(OC(=O)c1cc(Cl)cc(Cl)c1)C2 (stereo not given),Potency,[12],inactive
same,Potency,[13],inactive
same,Potency,[14],inactive
same,Potency,[15],10.7 µM (active)
C=CCN1CC[C@]23CCCCC2[C@H]1Cc1ccc(O)cc13 (stereo not given in full),Potency,[12],inactive
same,Potency,[13],inactive
same,Potency,[14],inactive
CN1[C@H]2CC(O)C[C@H]1[C@H]1O[C@H]12 (stereo not given in full),Potency,[4],inactive
same,Potency,[6],inactive
same,Potency,[8],inactive
same,Potency,[9],inactive
COc1ccc(C(c2ccc(OC)cc2)C(Cl)(Cl)Cl)cc1,Potency,[4],inactive
